Assay results reported in PubChem BioAssay AID1878 (Sanford-Burnham Center for Chemical Genomics, 2009).
Screen size: about 1,000 compounds; about 200 (20%) were called active. Rule as the data show it: active = inhibition above about 55%; inactive = the rest. Only a sample is shown. Results with a measured potency or affinity are listed apart.

Each compound was assayed against Dual specificity protein phosphatase 3 (Homo sapiens) (UniProt P51452) (assay: VHR1 phosphatase inhibitors, biochemical (AID 1878)). Conditions: recombinant VHR phosphatase, fluorogenic substrate; at 13.3 µM; stronger effect = higher value.
Sequence of Dual specificity protein phosphatase 3 (Homo sapiens) (P51452 whole entry, looked up): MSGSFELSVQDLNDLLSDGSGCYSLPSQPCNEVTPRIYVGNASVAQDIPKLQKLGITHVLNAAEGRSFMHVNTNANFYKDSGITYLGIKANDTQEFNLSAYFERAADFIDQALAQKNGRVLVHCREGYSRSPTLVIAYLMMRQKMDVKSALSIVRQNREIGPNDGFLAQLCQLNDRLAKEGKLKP

Q: For `CN1CCN(Cc2nc3ccccc3n2C)CC1CCO` (configuration not stated), which inhibition is on record?
A: -0.8% (inactive)

Q: With `O=[N+]([O-])c1ccc(-c2nnc(S)n2-c2ccccc2)cc1` as the compound, how does the inhibition read?
A: -5.8% (inactive)

Q: How did the inhibition turn out when `Nc1ccc2nc3c(=O)[nH]c(=S)[nH]c3nc2c1` was run?
A: 61.5% (active)

Q: For `CC1Sc2ccc(S(=O)(=O)CCC(=O)N(C)Cc3ccco3)cc2NC1=O` (configuration not stated), which inhibition is on record?
A: -2.5% (inactive)

Q: Which inhibition does the source give for `CC(C)c1ccc(N2C(=NC(=O)C3CCCO3)SC3CS(=O)(=O)CC32)cc1` (configuration not stated) here?
A: 11.9% (inactive)

Q: `COc1ccc(/C=N\NC(=O)c2cc(O)c(O)c(O)c2)cc1CN1CCN(c2ccc(F)cc2)CC1` was tested. Which inhibition did it give?
A: -34.7% (inactive)

Q: How did the inhibition turn out when `COc1ccc2[nH]c(=O)c(-c3noc(-c4ccc(F)cc4)n3)cc2c1` was run?
A: 97.2% (active)

Q: `COc1ccc(OCC(O)CN(CC(O)COc2ccc(OC)cc2)c2cccc(O)c2)cc1` (configuration not stated) was tested. Which inhibition did it give?
A: 3.9% (inactive)

Q: Which inhibition does the source give for `S=C(c1ccc(OCc2ccccc2)cc1)N1CCCC1` here?
A: 7.3% (inactive)

Q: Which inhibition does the source give for `Cc1cccc(NC(=O)COc2ccc(/C=C\c3[nH]c(=O)[nH]c(=O)c3[N+](=O)[O-])cc2)c1` here?
A: 98.7% (active)

Q: `O=C(NCc1ccc(Cl)cc1)Nc1ccc(F)cc1` was tested. Which inhibition did it give?
A: 0.7% (inactive)

Q: For `CC1=C(C(=O)OC(C)C)C(c2ccc3c(c2)OCO3)NC(=O)N1` (configuration not stated), which inhibition is on record?
A: -7.6% (inactive)

Q: `Cc1ccc(/C=N/N(C)C2=NS(=O)(=O)c3ccccc32)cc1` was tested. Which inhibition did it give?
A: 21.9% (inactive)

Q: Which inhibition does the source give for `CC1(C)CC(NC(=S)Nc2ccc(S(N)(=O)=O)cc2)CC(C)(C)N1` here?
A: 58.2% (active)

Q: Which inhibition does the source give for `Cc1ccc(NC(=O)CN2C(=O)S/C(=C\c3ccc(-c4cccc(C(=O)O)c4C)o3)C2=O)cc1C` here?
A: 84.7% (active)

Q: How did the inhibition turn out when `Cc1nc(C)c(C(=O)Nc2cccc(C)c2C)s1` was run?
A: 32.5% (inactive)

Q: For `CC1CCCCN1CCCNC(=O)CCCN1C(=O)c2cccnc2Sc2ccccc21` (configuration not stated), which inhibition is on record?
A: -12.7% (inactive)

Q: Which inhibition does the source give for `CCOc1ccc2nc(N3CCCC(C(=O)NCCCN4C(C)CCCC4C)C3)sc2c1` (configuration not stated) here?
A: -12.1% (inactive)

Q: `COc1cc(C2Nc3ccccc3NC3=C2C(=O)CC(C)(C)C3)cc(OC)c1OC` (configuration not stated) was tested. Which inhibition did it give?
A: -7.9% (inactive)

Q: Which inhibition does the source give for `Cc1ccc(CSc2nnc(-c3ccco3)n2N)cc1` here?
A: 3.5% (inactive)

Q: How did the inhibition turn out when `CC(=O)Nc1cccc(C(=O)NC(C)c2ccc(-n3ccnc3)cc2)c1` (configuration not stated) was run?
A: 1.8% (inactive)

Q: With `CCC1CCCCN1CCCNS(=O)(=O)c1ccc2c(c1)oc(=O)n2C` (configuration not stated) as the compound, how does the inhibition read?
A: -1.5% (inactive)

Q: With `CN(C)CCCNC(=S)N(CCCN(C)C)Cc1cc2cc3c(cc2[nH]c1=O)OCO3` as the compound, how does the inhibition read?
A: -11.5% (inactive)

Q: For `COc1ccc(CN2CCNC(=O)C2CC(=O)NCC2CCOCC2)c(C)c1C` (configuration not stated), which inhibition is on record?
A: 15.1% (inactive)

Q: How did the inhibition turn out when `N=C1/C(=C/c2ccc(-c3cccc(C(=O)O)c3)o2)C(=O)N=C2SC=C(c3ccccc3)N12` was run?
A: 79.5% (active)

Q: How did the inhibition turn out when `Cc1nnc(NC(=O)c2cccc(Br)c2)s1` was run?
A: 4% (inactive)

Q: For `S=c1[nH]nc(-c2ccccc2)n1/N=C/c1c[nH]c2ccccc12`, which inhibition is on record?
A: 1.6% (inactive)

Q: With `CCOC(=O)c1ccc(N/N=C/c2cc(Br)cc([N+](=O)[O-])c2O)cc1` as the compound, how does the inhibition read?
A: 27.8% (inactive)

Q: `COc1ccc2c(C)nc(N/C(N)=N/S(=O)(=O)c3ccc(C)cc3)nc2c1` was tested. Which inhibition did it give?
A: 26.9% (inactive)

Q: Which inhibition does the source give for `Cc1ccc(CN2CCN(Cc3cccc(C)n3)CC2CCO)cc1` (configuration not stated) here?
A: 3.8% (inactive)

Q: Which inhibition does the source give for `COc1ccc(S(=O)(=O)N2CCCOC2CNC(=O)C(=O)NC2CCCC2)cc1` (configuration not stated) here?
A: -10.2% (inactive)

Q: `CCCC(=O)Nc1ccc(S(=O)(=O)N2CCOCC2)cc1` was tested. Which inhibition did it give?
A: -5.6% (inactive)

Q: Which inhibition does the source give for `COc1ccccc1-c1nc2c3ccccc3nc(=S)n2[nH]1` here?
A: 7.9% (inactive)

Q: With `Cc1ccc(S(=O)(=O)NCC(=O)N2CCc3ccccc3C2)cc1` as the compound, how does the inhibition read?
A: 7.4% (inactive)

Q: For `COC(=O)c1ccccc1NC(=O)c1cc2ccccc2o1`, which inhibition is on record?
A: 12.8% (inactive)

Q: With `CN(C)c1ccc(NC(=O)Nc2ccc3c(c2)nnn3C)cc1` as the compound, how does the inhibition read?
A: 38.6% (inactive)

Q: Which inhibition does the source give for `Fc1cccc(/C=N/n2c(C3CCCCC3)n[nH]c2=S)c1` here?
A: 0.6% (inactive)

Q: Which inhibition does the source give for `Cc1ccccc1C(=O)NC[C@@H]1CCCN2CCCC[C@H]12` here?
A: -3.5% (inactive)

Q: How did the inhibition turn out when `CN(c1ccc(C(=O)N2CCCCC2)cc1)S(C)(=O)=O` was run?
A: 27% (inactive)

Q: Which inhibition does the source give for `Cc1cc(C(=O)N/N=C/c2cc([N+](=O)[O-])cc(C)c2O)n[nH]1` here?
A: 76.1% (active)

Q: Which inhibition does the source give for `C/C=C/c1ccc(OCC(O)CNCCc2ccc(OC)cc2)c(OC)c1` (configuration not stated) here?
A: 11.7% (inactive)

Q: Which inhibition does the source give for `CCCCCC#CCC#CCC#CCC#CCCCC(=O)O` here?
A: 94.6% (active)

Q: Which inhibition does the source give for `Cc1ccc(C)c(N(CC(=O)NC2CCCC2)C(=O)CNC(=O)c2cccs2)c1` here?
A: -6.9% (inactive)

Q: `COc1ccc(NC(=O)NCCN2CCCCC2)cc1` was tested. Which inhibition did it give?
A: -10.3% (inactive)

Q: For `O=C(O)c1ccc(N2C(=O)/C(=C/c3ccc(-c4ccc([N+](=O)[O-])cc4)o3)C=C2c2ccccc2)cc1`, which inhibition is on record?
A: 99% (active)

Q: With `CCN(CC)C(=O)Cn1cc(C(=O)C(=O)NCCCN2CCCCC2)c2ccccc21` as the compound, how does the inhibition read?
A: 1.8% (inactive)

Q: For `CCOC(=O)c1c(C)[nH]c(C)c1S(=O)(=O)NC1CCN(C(=O)OCC)CC1`, which inhibition is on record?
A: -2% (inactive)
